# Data: PubChem BioAssay AID1259343 (VanderVen Lab, College of Veterinary Medicine, Cornell …, 2017)
# Among all 6,200 compounds or so, about 2,900 (47%) were called active. Rule as the data show it: active = inhibition above about 50%; inactive = the rest. The set was probably picked from earlier hits. Some of the results follow.
# Experiment: Mycobacterium tuberculosis growth inhibition, primary screen (AID 1259343)
# Conditions: inhibition: at 10 µM, hits give high values; outcome: 10 uM
row,SMILES,inhibition
1,Cc1cc(C)cc(NC(=O)COc2coc(CN3CCc4ccccc43)cc2=O)c1,69.1% (active)
2,Cc1sc2nc[nH]c(=S)c2c1-c1ccccc1,87.7% (active)
3,Cn1nc([N+](=O)[O-])nc1Oc1ccc(Br)cc1,68.9% (active)
4,CC(Nc1ccc(C#N)cn1)c1ccccc1Br (configuration not stated),53% (active)
5,O=C(Nc1ccc(Oc2cccnc2)cc1)C1CCN(C/C=C/c2ccccc2)CC1,28.8% (inactive)
6,O=C(CSC(F)(F)F)NCC1CCC1,-78.2% (inactive)
7,C=C(C)COc1cccc(C(=O)NCc2noc(C3CCCC3)n2)c1,38.4% (inactive)
8,Cc1ccc(-c2nc(-c3ccc(Br)cc3)no2)cc1,11.5% (inactive)
9,Oc1ccc2ccccc2c1C=NC1CC1,37.4% (inactive)
10,Brc1cc2c(cc1CSc1nnc(-c3ccccc3)o1)OCO2,-11.5% (inactive)
11,CC(Nc1nccc(C(F)(F)F)n1)c1ccc(C#N)cc1 (configuration not stated),22.5% (inactive)
12,N#Cc1c(F)cccc1NCc1csc(C2CC2)n1,57.3% (active)
13,Cc1csc(Sc2ccc(NC(=O)C3CCC3)c(C)c2)n1,33.2% (inactive)
14,CCc1c(C)nc(-n2nc(C)cc2NC(=O)c2ccc(OC)cc2OC)[nH]c1=O,-4.11% (inactive)
15,CC(C)CCn1c(SCC(=O)NC(C)(C)C)nc2cc(Cl)ccc2c1=O,88.4% (active)
16,O=C(CCc1nnc(CCC2CCCCC2)o1)NCCc1cccnc1,41% (inactive)
17,Cc1ccc(OCC(O)Cn2nnc3ccccc3c2=O)cc1 (configuration not stated),35% (inactive)
18,COc1ccc(CNS(=O)(=O)c2ccc3c(c2)CCCC3)cc1,-18% (inactive)
19,c1ccc(C2=NN3C(C2)c2ccccc2OC32CCCC2)cc1 (configuration not stated),32% (inactive)
20,NC(=S)N=Nc1ccc(NN=C(N)N)cc1,101% (active)
21,O=C(C=Cc1ccc2c(c1)OCO2)c1ccc(Cl)cc1Cl,73.5% (active)
22,CC1N(C)c2ccc(C=C(C#N)C#N)cc2C1(C)C (configuration not stated),-15.1% (inactive)
23,CC(=O)C1=C(O)CC(c2ccccc2)SC1=Nc1ccccc1 (configuration not stated),57.6% (active)
24,CCCOc1ccc2c(c1)OCC(C(=O)Nc1cnn(C)c1)=C2,-4.68% (inactive)
25,CC(=NNc1nc2ccccc2s1)c1cc2ccccc2o1,3.87% (inactive)
26,CSC(c1ccc(O)cc1)=[N+]1CCOCC1,99.3% (active)

row,SMILES,inhibition
1,O=[N+]([O-])c1ccc(Oc2ccc(-c3ccccc3)cc2)cc1,-41% (inactive)
2,Cc1ccc(Cc2nnc(SCC(=O)Nc3ccc(OC(F)F)cc3)[nH]c2=O)cc1,44.2% (inactive)
3,O=C1NC(=S)C(=Cc2ccc(-c3ccc(F)cc3)o2)S1,97.6% (active)
4,O=C(O)c1cc(-c2ccccc2Cl)nc2cc(-c3ccccc3)nn12,96.6% (active)
5,COc1cc(C(=O)C=Cc2ccc(OC(F)F)cc2)ccc1O,17.6% (inactive)
6,COc1cc(NC(=O)c2ccc(N3CCC(C)=N3)cc2)cc(OC)c1,71% (active)
7,CC1(C)CC[C@@]2(C(=O)O)C(C1)C1=CCC3[C@@]4(C)CC[C@H](O)C(C)(C)C4CC[C@@]3(C)[C@]1(C)C[C@@H]2O (some centres not stated),69.3% (active)
8,OCCc1ccc(-c2noc(C3CCC3)n2)cc1,40.7% (inactive)
9,Cn1ncc(NCc2ccc(-c3ccc4c(c3)CCO4)cc2)c(Cl)c1=O,68.8% (active)
10,Cc1nc(-n2nc(C3CC3)cc2NC(=O)c2ccccc2Cl)[nH]c(=O)c1C,80.4% (active)
11,CC1CCc2c(sc3nc(-c4ccc(N(C)C)cc4)nc(N4CCNCC4)c23)C1 (configuration not stated),94.9% (active)
12,Oc1c(Br)cc(C=NNc2ccccn2)cc1Br,97.7% (active)
13,CCOC(=O)c1nn(-c2ccccc2)c(=O)cc1NC(=O)c1ccc(C(C)(C)C)cc1,-13.4% (inactive)
14,N#CC(=Cc1ccc([N+](=O)[O-])o1)c1nc(C2CC2)cs1,-16.5% (inactive)
15,CCc1ccc(CN(C)C(=O)c2cc(COc3cncc(Cl)c3)on2)cc1,inactive
16,Nc1nc(-c2ccc(Cl)s2)cs1,86.7% (active)
17,O=C(Nc1nnc(SCc2ccc(F)cc2)s1)c1ccccc1Br,27.4% (inactive)
18,CNC(=O)C(C#N)C(=O)CCc1cccc(OC2CCCC2)c1 (configuration not stated),54.1% (active)
19,O=C(C1CCCC1)N1CCc2c([nH]c3ccccc23)C1c1cc(F)ccc1F (configuration not stated),24.3% (inactive)
20,CCOc1ccc(NC(=O)c2nc(C)n(-c3ccc(Cl)cc3)n2)cc1,94.3% (active)
21,CC(CCc1ccccc1)NC(=O)NCCC1CCCC1 (configuration not stated),-6.93% (inactive)
22,CC(C(=O)Nc1ccc(C#N)cc1)N1CC=C(c2ccccc2)CC1 (configuration not stated),49.1% (inactive)
23,CC(C)CSc1ncnc2c1cnn2-c1ccccc1,59.5% (active)
24,CN(C)C(=O)CSc1nnc(-c2ccc(Br)cc2)o1,78.2% (active)
25,Cn1c(=NC(=O)c2ccc3ccccc3n2)sc2ccccc21,45.5% (inactive)
26,COC(=O)c1c(C)[nH]c(C(=O)NC(C)Cc2cccc(Cl)c2)c1C (configuration not stated),30% (inactive)

row,SMILES,inhibition
1,CCCc1cc(NC)n2ncc(-c3ccccc3)c2n1,-27.3% (inactive)
2,O=S(=O)(Nc1ccc(OC(F)(F)F)cc1)c1ccc(F)c(F)c1,16% (inactive)
3,O=C(CCC(=O)c1ccc(-c2ccccc2)cc1)NC1=NCCS1,33.8% (inactive)
4,O=C(CSc1ncnc2c1nnn2-c1ccc(F)cc1)OCc1ccccc1,2.43% (inactive)
5,Cc1cc(OCCN2CCN(Cc3ccccc3)CC2)ccc1I,88.7% (active)
6,CN(C)c1ccc(NC(=O)C2C[C@H]2c2ccccc2)cc1C(=O)NC1CCCCC1 (some centres not stated),20% (inactive)
7,OCC1(Cc2ccccc2C(F)(F)F)CCN(c2ccc(Cl)cn2)CC1,8.01% (inactive)
8,O=C(CSc1ncnc2c1nnn2Cc1ccccc1F)OCc1ccccc1,-8.15% (inactive)
9,CCCCCCC1C(C#N)=C(N)SC(N)=C1C#N,24.4% (inactive)
10,Cc1cc(NC(C)C(=O)N(C)Cc2ccccc2)ccc1Br (configuration not stated),50.4% (active)
11,Cc1csc(Nc2ccc(Cl)cc2)[n+]1-c1ccc(Cl)cc1,16% (inactive)
12,Nc1ccc2c(c1)-c1ccccc1C2,-7.01% (inactive)
13,Oc1ccccc1CN1CCCn2cccc2C1c1cccc(C(F)(F)F)c1 (configuration not stated),22.1% (inactive)
14,Cc1ccc(-c2nsc(SCC(=O)Nc3cccc([N+](=O)[O-])c3)n2)cc1,71.1% (active)
15,Cc1cc(OCc2cccc(Cl)c2)ccc1N,92.4% (active)
16,O=C(NNC(=O)C12CC3CC(CC(C3)C1)C2)c1sccc1-n1cccc1,61.1% (active)
17,CN=c1scc(C)n1N=Cc1cc(Br)c(O)c(Br)c1,-24.1% (inactive)
18,NC(=S)COc1ccc(F)cc1,77.8% (active)
19,CCc1csc(Cn2cc(C(C)c3ccccc3)nn2)n1 (configuration not stated),-13.5% (inactive)
20,CS(=O)(=O)c1nc(-c2ccccc2)cc(C(F)(F)F)n1,99.7% (active)
21,COc1ccccc1-c1c(C)nn2c(NC(C)c3ccccc3)cc(C)nc12 (configuration not stated),5.58% (inactive)
22,O=C(NCc1ccccc1)c1ccc(C(F)(F)F)cc1,20.5% (inactive)
23,CCCc1cc(=O)[nH]c(-n2nc(C)cc2NC(=O)c2cccs2)n1,100% (active)
24,COc1ccc(C(CC(=O)c2cccs2)Sc2ccccc2NC(C)=O)cc1 (configuration not stated),53.2% (active)
25,CC(C)c1ncc(CN2CCCC(CCc3cccc(C(F)(F)F)c3)C2)cn1 (configuration not stated),93.2% (active)
26,Cc1nn(CO)c(C)c1Sc1ccc(Br)cc1,36.4% (inactive)

row,SMILES,inhibition
1,CCCc1cc(=O)[nH]c(-n2nc(C)cc2NC(=O)c2ccccc2)n1,101% (active)
2,CCCc1cc(=O)[nH]c(-n2nc(C)cc2NC(=O)c2cc(C(F)(F)F)cc(C(F)(F)F)c2)n1,13.6% (inactive)
3,S=C(Nc1ccccc1)Nc1nncs1,15.5% (inactive)
4,CN(C)C(=O)N1CCC(C(=O)Nc2ccc(Oc3ccccc3)cc2)CC1,81.9% (active)
5,CCc1ccc(C(O)c2ncc(-c3cccc(C)c3)[nH]2)cc1 (configuration not stated),56.7% (active)
6,NC(=O)c1ccn(-c2cccc(Br)c2)n1,10.3% (inactive)
7,Cc1cc(=O)[nH]c(-n2nc(C3CC3)cc2NC(=O)c2cc(Cl)ccc2Cl)n1,-15.9% (inactive)
8,O=C(O)c1c[nH]c2c(ccc3ccccc32)c1=O,inactive
9,O=C(N1CCc2ccccc2C1)N1c2ccccc2Sc2ccccc21,-20% (inactive)
10,C1=C(CCNc2nncc(-c3ccccc3)n2)CCCC1,61.1% (active)
11,O=C(c1ccc([N+](=O)[O-])cc1)N1CCN(c2nc(-c3ccccc3)c3cc(Cl)ccc3n2)CC1,68% (active)
12,COC(=O)C(Cc1ccc(OCCn2c(=O)sc3cc(C(=O)c4ccccc4)ccc32)cc1)C(=O)OC,51.7% (active)
13,CC1CCN(S(=O)(=O)NCc2cc(-c3ccccc3)on2)CC1,20.4% (inactive)
14,CN1CC(=O)N(CCCC(=O)Nc2ccc(OCc3ccccc3)cc2)C1=O,93.5% (active)
15,Cn1nnnc1SCc1nc(-c2cccc(C(F)(F)F)c2)no1,-6.38% (inactive)
16,COc1ccccc1C(=O)Nc1nnc(CC(C)C)s1,21.6% (inactive)
17,CC(Sc1nnc(-c2ccc(Br)cc2)o1)C(N)=O (configuration not stated),86% (active)
18,CCCc1cc(=O)[nH]c(-n2nc(C)cc2N)n1,101% (active)
19,N#CSc1ccc(N)c(Cl)c1,94.6% (active)
20,FCCCN1CCc2onc(-c3ccc(-c4ccccc4)cc3)c2C1,38.4% (inactive)
21,OC(CN1CCCCCC1)CN1c2ccccc2Sc2ccccc21 (configuration not stated),40.6% (inactive)
22,CN(C)c1ccc(C(=C2C=CC(=[N+](C)C)C=C2)c2ccc(N(C)C)cc2)cc1,59.1% (active)
23,COc1ccc(-n2ccnc2CN2CCc3c([nH]c4ccccc34)C2c2ccccn2)cc1 (configuration not stated),inactive
24,O=S(=O)(Nc1ccc(Br)cc1)c1ccc(F)cc1,36.6% (inactive)
